# Data as given in paper PMC7862700, “An all-to-all approach to the identification of sequence-specific readers for epigenetic DNA modifications on cytosine”.
# How the values were obtained:
# Assay in all cases: DAPPL (digital affinity profiling via proximity ligation, sequencing); 10 mM Tris-HCl pH 7.5, 50 mM NaCl, 1 mM DTT, 4% glycerol, room temperature, 30 min; GST-TFs on glutathione beads, 16-mer random dsDNA library, 0.1% formaldehyde crosslink after washing; high values mean tight binding
# [1] = molecular target: T1, FLI1 (Homo sapiens, UniProt Q01543 1-452); conditions: protein: recombinant; tags: N-terminal GST; dsDNA, one strand shown
# T1 sequence: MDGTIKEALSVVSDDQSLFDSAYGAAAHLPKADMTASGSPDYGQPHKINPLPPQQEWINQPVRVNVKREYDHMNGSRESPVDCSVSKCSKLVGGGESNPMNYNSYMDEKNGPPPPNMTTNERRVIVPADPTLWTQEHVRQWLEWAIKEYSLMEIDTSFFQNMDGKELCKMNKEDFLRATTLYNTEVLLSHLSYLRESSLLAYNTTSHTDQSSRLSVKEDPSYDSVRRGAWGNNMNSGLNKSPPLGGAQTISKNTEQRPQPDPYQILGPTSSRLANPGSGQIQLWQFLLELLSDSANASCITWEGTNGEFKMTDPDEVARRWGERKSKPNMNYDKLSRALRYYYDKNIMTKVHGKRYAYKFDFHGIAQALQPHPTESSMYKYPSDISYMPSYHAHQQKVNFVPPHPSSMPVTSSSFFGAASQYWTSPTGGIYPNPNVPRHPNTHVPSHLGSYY
# In short: (§1)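 Human transcription factors carrying a GST fusion were produced in yeast, bound to glutathione beads, tagged with DNA barcodes and pooled together with a tag-only sample. Each pool was held with 200 nmole of a random double-stranded 16-mer DNA library in Tris/NaCl/DTT/glycerol buffer for 30 min at room temperature, then washed, crosslinked in 0.1% formaldehyde, proximity-ligated with BsaI/T4 ligase (1 h, 37 °C), PCR-amplified and sequenced on an Illumina NextSeq500. Binding signal is the read frequency of each hexamer for a given factor divided by its frequency in the tag-only sample.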
# [2] = molecular target: T2, ELK1 (Homo sapiens, UniProt P19419 1-428); conditions: protein: recombinant; tags: N-terminal GST; dsDNA, one strand shown
# T2 sequence: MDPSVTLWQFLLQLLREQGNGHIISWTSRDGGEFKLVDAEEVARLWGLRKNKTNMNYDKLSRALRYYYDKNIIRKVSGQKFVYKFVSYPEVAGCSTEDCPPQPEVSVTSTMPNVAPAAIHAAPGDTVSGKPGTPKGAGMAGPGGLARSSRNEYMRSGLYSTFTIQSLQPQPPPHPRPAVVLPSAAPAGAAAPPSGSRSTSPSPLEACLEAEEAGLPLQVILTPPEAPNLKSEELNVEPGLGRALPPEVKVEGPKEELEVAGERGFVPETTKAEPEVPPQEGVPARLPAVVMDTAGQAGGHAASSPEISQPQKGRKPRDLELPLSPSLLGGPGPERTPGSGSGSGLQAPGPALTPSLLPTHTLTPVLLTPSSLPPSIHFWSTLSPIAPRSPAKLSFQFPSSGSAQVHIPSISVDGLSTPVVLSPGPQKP
# In short: as §1
# [3] = molecular target: T3, GABPA (Homo sapiens, UniProt Q06546 1-454); conditions: protein: recombinant; tags: N-terminal GST; dsDNA, one strand shown
# T3 sequence: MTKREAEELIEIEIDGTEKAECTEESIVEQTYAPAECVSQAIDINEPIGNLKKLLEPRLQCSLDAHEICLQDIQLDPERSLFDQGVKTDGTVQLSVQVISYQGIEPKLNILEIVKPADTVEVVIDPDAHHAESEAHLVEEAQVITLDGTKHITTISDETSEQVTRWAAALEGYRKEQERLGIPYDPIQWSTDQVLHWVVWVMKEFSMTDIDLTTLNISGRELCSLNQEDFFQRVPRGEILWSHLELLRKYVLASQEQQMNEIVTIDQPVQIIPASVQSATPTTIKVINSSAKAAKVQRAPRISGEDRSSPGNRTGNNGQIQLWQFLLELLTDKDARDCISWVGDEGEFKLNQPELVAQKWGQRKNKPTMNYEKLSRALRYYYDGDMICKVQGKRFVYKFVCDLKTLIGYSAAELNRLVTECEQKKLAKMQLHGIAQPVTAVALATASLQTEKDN
# In short: as §1
# [4] = molecular target: T4, ERG (Homo sapiens, UniProt P11308 1-479); conditions: protein: recombinant; tags: N-terminal GST; dsDNA, one strand shown
# T4 sequence: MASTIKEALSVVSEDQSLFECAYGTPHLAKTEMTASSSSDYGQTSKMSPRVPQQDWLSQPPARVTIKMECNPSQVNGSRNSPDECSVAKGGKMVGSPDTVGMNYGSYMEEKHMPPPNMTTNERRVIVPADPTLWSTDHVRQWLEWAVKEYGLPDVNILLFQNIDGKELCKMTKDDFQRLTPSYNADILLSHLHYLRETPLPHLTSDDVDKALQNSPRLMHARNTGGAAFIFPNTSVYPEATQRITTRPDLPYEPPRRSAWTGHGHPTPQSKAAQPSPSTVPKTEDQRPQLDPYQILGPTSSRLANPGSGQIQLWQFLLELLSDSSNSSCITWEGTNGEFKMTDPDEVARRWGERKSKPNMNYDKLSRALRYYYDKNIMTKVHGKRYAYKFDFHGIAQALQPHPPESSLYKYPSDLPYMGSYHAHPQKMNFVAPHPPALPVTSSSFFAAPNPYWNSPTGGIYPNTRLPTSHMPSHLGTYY
# In short: as §1
# [5] = molecular target: ELF1 (Homo sapiens, UniProt P32519 1-619); conditions: protein: recombinant; tags: N-terminal GST; dsDNA, one strand shown
# ELF1, sequence (P32519 whole entry): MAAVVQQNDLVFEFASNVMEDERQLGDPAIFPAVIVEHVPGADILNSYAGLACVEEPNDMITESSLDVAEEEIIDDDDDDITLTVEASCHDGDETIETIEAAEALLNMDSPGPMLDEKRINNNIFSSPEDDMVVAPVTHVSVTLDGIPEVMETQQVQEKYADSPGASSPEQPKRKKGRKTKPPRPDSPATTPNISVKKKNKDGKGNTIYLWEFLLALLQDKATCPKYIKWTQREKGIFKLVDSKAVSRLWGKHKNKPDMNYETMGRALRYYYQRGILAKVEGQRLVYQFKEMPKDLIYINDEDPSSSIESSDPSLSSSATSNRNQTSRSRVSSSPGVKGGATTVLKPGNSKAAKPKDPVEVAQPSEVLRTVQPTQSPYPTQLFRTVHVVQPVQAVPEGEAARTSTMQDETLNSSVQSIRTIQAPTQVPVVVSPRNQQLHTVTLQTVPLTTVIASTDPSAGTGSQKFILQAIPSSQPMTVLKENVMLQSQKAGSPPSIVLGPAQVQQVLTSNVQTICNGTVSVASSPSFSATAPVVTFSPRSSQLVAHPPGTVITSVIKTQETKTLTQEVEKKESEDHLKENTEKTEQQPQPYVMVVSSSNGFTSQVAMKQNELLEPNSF
# In short: as §1
# [6] = molecular target: T5, EHF (Homo sapiens, UniProt Q9NZC4 1-300); conditions: protein: recombinant; tags: N-terminal GST; dsDNA, one strand shown
# T5 sequence: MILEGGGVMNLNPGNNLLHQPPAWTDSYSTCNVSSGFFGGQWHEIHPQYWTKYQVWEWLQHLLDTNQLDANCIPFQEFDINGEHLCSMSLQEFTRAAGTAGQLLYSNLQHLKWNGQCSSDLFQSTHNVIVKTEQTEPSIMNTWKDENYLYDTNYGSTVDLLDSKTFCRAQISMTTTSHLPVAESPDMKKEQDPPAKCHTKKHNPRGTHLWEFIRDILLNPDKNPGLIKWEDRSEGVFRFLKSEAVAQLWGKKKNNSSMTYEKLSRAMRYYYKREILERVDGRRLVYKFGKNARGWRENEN
# In short: as §1
# [7] = molecular target: SPI1 (Homo sapiens, UniProt P17947 1-270); conditions: protein: recombinant; tags: N-terminal GST; dsDNA, one strand shown
# In short: as §1
# [8] = molecular target: SPIB (Homo sapiens, UniProt Q01892 1-262); conditions: protein: recombinant; tags: N-terminal GST; dsDNA, one strand shown
# SPIB, sequence (Q01892 whole entry): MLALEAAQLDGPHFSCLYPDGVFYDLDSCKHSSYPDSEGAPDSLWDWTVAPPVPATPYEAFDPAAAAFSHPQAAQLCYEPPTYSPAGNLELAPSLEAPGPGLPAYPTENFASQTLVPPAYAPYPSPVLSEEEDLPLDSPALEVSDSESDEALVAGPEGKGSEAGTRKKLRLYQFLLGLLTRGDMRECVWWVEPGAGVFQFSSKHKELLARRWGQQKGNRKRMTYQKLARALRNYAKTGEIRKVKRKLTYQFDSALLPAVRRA
# In short: as §1
# [9] = molecular target: T6, ELK3 (Homo sapiens, UniProt P41970 1-407); conditions: protein: recombinant; tags: N-terminal GST; dsDNA, one strand shown
# T6 sequence: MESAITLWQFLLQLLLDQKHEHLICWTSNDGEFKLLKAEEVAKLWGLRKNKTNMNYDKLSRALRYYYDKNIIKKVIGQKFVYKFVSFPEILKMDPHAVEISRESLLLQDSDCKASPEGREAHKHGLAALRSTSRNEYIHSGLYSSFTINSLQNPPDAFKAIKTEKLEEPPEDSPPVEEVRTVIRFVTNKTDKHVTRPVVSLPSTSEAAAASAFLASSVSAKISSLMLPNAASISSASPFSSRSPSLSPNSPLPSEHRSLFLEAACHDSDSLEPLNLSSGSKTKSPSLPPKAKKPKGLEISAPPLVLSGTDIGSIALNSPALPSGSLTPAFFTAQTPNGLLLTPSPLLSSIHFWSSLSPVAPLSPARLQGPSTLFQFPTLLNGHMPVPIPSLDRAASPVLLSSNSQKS
# In short: as §1
# [10] = molecular target: T7, FEV (Homo sapiens, UniProt Q99581 1-238); conditions: protein: recombinant; tags: N-terminal GST; dsDNA, one strand shown
# T7 sequence: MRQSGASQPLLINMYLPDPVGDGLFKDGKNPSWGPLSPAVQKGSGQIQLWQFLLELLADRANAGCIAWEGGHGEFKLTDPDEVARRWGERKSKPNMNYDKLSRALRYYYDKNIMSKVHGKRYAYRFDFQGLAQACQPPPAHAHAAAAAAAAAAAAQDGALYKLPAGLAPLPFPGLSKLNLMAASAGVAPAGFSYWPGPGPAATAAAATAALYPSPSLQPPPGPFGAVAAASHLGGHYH
# In short: as §1
# [11] = molecular target: ETV5 (Homo sapiens, UniProt P41161 1-510); conditions: protein: recombinant; tags: N-terminal GST; dsDNA, one strand shown
# ETV5, sequence (P41161 whole entry): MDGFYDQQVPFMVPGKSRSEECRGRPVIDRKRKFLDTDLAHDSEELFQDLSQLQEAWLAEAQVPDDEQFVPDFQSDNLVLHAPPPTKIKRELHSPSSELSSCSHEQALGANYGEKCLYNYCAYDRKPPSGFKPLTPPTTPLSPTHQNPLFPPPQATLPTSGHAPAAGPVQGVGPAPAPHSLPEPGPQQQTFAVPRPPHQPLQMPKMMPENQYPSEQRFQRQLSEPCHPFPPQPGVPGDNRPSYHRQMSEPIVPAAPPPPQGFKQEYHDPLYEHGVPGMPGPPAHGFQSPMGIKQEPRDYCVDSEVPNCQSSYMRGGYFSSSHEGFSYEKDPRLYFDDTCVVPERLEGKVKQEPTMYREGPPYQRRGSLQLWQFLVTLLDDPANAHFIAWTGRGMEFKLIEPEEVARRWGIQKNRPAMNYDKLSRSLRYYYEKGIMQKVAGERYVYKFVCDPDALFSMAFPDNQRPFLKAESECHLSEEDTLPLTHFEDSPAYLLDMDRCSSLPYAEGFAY
# In short: as §1
# [12] = molecular target: HSF1 (Homo sapiens, UniProt Q00613 1-529); conditions: protein: recombinant; tags: N-terminal GST; chain copies: 3; dsDNA, one strand shown
# HSF1, sequence (Q00613 whole entry): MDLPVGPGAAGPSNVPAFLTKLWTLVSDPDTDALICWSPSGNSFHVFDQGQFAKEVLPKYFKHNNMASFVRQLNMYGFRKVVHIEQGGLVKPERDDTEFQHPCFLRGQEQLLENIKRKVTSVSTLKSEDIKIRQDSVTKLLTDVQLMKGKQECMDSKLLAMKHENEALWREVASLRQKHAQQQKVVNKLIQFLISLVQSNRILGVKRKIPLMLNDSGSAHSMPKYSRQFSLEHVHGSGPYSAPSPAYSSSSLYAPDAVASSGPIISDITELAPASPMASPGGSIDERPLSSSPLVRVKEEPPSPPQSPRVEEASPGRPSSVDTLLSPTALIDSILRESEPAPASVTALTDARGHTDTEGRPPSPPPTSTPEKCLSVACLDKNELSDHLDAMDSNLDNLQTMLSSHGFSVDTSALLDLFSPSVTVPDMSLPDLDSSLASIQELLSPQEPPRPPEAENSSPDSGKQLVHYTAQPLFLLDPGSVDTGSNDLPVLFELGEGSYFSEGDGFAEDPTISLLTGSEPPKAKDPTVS
# In short: as §1
# [13] = molecular target: T8, SPIC (Homo sapiens, UniProt Q8N5J4 1-248); conditions: protein: recombinant; tags: N-terminal GST; dsDNA, one strand shown
# T8 sequence: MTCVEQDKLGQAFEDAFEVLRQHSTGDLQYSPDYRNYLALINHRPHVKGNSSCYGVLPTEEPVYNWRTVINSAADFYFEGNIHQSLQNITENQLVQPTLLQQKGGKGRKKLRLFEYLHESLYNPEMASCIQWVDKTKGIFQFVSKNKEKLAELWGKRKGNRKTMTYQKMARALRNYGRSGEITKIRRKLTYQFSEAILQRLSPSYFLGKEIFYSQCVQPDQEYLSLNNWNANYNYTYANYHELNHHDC
# In short: as §1
# [14] = molecular target: ELF4 (Homo sapiens, UniProt Q99607 1-663); conditions: protein: recombinant; tags: N-terminal GST; dsDNA, one strand shown
# ELF4, sequence (Q99607 whole entry): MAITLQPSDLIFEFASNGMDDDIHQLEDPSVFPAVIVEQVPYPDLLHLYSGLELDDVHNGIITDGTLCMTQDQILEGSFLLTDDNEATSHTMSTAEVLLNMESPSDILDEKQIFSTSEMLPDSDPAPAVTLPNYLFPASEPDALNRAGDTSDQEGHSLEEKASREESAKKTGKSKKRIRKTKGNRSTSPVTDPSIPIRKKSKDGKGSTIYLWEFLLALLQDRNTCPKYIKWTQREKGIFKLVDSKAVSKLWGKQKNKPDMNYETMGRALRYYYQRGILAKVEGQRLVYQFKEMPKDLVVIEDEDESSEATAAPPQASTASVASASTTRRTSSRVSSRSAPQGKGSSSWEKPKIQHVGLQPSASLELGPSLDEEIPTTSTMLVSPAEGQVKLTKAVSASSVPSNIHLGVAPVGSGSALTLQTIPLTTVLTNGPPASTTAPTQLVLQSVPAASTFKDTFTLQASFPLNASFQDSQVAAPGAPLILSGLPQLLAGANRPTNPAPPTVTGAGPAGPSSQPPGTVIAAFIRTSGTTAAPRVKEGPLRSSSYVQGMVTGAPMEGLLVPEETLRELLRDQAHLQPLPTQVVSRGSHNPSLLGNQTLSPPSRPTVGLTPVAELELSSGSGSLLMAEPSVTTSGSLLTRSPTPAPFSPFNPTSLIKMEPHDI
# In short: as §1
# [15] = molecular target: T9, ELK4 (Homo sapiens, UniProt P28324-2 1-405); conditions: protein: recombinant; tags: N-terminal GST; dsDNA, one strand shown
# T9 sequence: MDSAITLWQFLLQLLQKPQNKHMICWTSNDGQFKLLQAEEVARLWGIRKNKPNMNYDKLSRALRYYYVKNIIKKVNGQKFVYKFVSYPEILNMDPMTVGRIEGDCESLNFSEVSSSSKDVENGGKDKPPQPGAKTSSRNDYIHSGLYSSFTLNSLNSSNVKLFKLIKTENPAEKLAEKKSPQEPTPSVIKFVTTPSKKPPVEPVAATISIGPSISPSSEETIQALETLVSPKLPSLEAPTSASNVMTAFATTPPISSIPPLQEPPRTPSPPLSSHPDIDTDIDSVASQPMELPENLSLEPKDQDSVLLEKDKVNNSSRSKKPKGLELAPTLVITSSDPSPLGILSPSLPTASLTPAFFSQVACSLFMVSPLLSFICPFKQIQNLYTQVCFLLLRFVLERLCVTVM
# In short: as §1
# [16] = molecular target: T10, ETV2 (Homo sapiens, UniProt O00321 1-342); conditions: protein: recombinant; tags: N-terminal GST; dsDNA, one strand shown
# T10 sequence: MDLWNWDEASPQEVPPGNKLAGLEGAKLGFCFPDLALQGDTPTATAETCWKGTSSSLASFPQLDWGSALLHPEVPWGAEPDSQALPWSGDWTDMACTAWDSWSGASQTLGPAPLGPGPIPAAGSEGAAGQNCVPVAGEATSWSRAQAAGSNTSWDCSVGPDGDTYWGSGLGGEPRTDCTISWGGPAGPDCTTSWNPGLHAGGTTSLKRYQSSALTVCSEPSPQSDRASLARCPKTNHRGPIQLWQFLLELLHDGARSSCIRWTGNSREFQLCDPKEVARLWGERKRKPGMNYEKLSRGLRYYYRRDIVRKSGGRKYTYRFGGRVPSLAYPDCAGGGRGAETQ
# In short: as §1
# [17] = molecular target: CRX (Homo sapiens, UniProt O43186 1-299); conditions: protein: recombinant; tags: N-terminal GST; dsDNA, one strand shown
# CRX, sequence (O43186 whole entry): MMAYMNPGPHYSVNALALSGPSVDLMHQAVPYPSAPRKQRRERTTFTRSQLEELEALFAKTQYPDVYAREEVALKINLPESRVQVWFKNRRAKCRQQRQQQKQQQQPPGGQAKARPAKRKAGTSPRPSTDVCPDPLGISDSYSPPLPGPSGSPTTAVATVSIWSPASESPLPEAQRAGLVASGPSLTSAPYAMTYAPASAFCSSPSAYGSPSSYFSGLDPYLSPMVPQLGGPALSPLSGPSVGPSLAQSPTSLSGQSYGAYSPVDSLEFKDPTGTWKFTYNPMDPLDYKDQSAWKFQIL
# In short: as §1
# [18] = molecular target: ETV1 (Homo sapiens, UniProt P50549 1-477); conditions: protein: recombinant; tags: N-terminal GST; dsDNA, one strand shown
# ETV1, sequence (P50549 whole entry): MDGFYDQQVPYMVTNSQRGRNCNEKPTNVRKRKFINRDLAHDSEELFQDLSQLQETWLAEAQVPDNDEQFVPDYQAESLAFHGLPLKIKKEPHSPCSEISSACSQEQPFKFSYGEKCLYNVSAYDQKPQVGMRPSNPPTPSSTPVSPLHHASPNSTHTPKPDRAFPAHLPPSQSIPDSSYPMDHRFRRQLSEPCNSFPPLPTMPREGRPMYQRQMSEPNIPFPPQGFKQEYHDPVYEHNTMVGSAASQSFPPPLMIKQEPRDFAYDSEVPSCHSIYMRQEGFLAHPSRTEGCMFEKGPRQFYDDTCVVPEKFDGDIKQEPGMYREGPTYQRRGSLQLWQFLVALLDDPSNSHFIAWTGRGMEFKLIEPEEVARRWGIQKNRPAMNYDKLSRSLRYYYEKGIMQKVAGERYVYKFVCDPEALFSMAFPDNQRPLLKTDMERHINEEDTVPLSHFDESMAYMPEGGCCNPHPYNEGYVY
# In short: as §1
sequence,measurement,setting,value
ATTCAG,binding signal,[1],"1.02 fold enrichment (6-mer frequency, TF over GST control)"
same,binding signal,[2],"1.11 fold enrichment (6-mer frequency, TF over GST control)"
same,binding signal,[3],"1.17 fold enrichment (6-mer frequency, TF over GST control)"
same,binding signal,[4],"1.14 fold enrichment (6-mer frequency, TF over GST control)"
same,binding signal,[5],"1.09 fold enrichment (6-mer frequency, TF over GST control)"
same,binding signal,[6],"1.1 fold enrichment (6-mer frequency, TF over GST control)"
same,binding signal,[7],"1.16 fold enrichment (6-mer frequency, TF over GST control)"
same,binding signal,[8],"1.02 fold enrichment (6-mer frequency, TF over GST control)"
same,binding signal,[9],"1.16 fold enrichment (6-mer frequency, TF over GST control)"
same,binding signal,[10],"1.03 fold enrichment (6-mer frequency, TF over GST control)"
same,binding signal,[11],"1.1 fold enrichment (6-mer frequency, TF over GST control)"
same,binding signal,[12],"1.17 fold enrichment (6-mer frequency, TF over GST control)"
same,binding signal,[13],"1.17 fold enrichment (6-mer frequency, TF over GST control)"
same,binding signal,[14],"1.13 fold enrichment (6-mer frequency, TF over GST control)"
same,binding signal,[15],"1.08 fold enrichment (6-mer frequency, TF over GST control)"
same,binding signal,[16],"1.02 fold enrichment (6-mer frequency, TF over GST control)"
same,binding signal,[17],"1.07 fold enrichment (6-mer frequency, TF over GST control)"
same,binding signal,[18],"1.07 fold enrichment (6-mer frequency, TF over GST control)"
